According to the supplement of paper PMC3334620:
Whole data set: some 33,000 sequences, median “E-score (-0.5 to 0.5)” near -0.0034, cut for the highest 2% near 0.25. The sample as a whole holds a higher share of the highest values than the screen did.

Each sequence was assayed against T1, Yap3 (UniProt P38749) (assay: PBM E-score (8-mer binding enrichment) (E-score (-0.5 to 0.5)); higher = stronger / more preferred TF binding). Conditions: protein concentration: 100 nM; construct: GST-full length.
T1 sequence: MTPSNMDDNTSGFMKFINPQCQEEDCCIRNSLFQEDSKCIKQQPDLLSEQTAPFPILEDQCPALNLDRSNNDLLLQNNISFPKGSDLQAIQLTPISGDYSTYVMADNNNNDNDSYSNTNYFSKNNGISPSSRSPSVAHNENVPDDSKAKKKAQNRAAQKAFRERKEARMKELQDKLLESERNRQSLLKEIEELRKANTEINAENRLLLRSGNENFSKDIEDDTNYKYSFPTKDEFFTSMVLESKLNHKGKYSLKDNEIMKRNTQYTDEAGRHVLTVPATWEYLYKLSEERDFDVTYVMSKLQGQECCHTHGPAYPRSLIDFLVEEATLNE
Outline: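 Each ungapped eight-base word and its reverse complement, pooled, received an E-score from the Universal PBM Analysis Suite. Underlying scans, normalised with masliner, recorded fluorescent anti-GST bound to GST-tagged yeast transcription factors. These were applied at about 100-200 nM to universal all-10-mer Agilent arrays double-stranded by primer extension.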

Row | Sequence | PBM E-score
1 | ACATGGGT | -0.0457
2 | GAGTAATC | 0.103
3 | AGGTTTCA | 0.0131
4 | AACATAAT | 0.334
5 | ACCTAGAC | -0.229
6 | GTCAGCCA | -0.0924
7 | GTACATTA | 0.0635
8 | CTGGGCGC | -0.229
9 | TGCGAAAA | 0.0554
10 | ACCAAAAA | 0.277
11 | CTTTATAA | 0.206
12 | CACTCGAC | -0.0984
13 | GTCATCCA | 0.0539
14 | ACTGAAAG | 0.114
15 | GCGCACCA | -0.0312
16 | ATATTAAT | 0.351
17 | CGACTACA | 0.0886
18 | TCATTAAA | 0.258
19 | AGACTTCC | -0.161
20 | ATCAATTG | 0.159
21 | AATATATA | 0.229
22 | ATAATAAG | 0.194
23 | ATAAATTG | 0.312
24 | GTCCCGGA | -0.103
25 | TAATTATA | 0.285

Row | Sequence | PBM E-score
26 | CCATCTAG | -0.112
27 | CTGTGCCA | -0.119
28 | GTACTTCA | 0.287
29 | TATAGTAA | 0.27
30 | AGACTGAA | -0.0205
31 | ACAACCAT | 0.334
32 | GCTATTAC | 0.137
33 | GAAAAAAC | 0.255
34 | AACACGAT | 0.0988
35 | CAACCGCG | 0.323
36 | AGTAACTG | 0.0876
37 | CACGGATG | -0.164
38 | ATACGTAC | 0.0322
39 | GATATTCC | 0.12
40 | CTCTAATC | -0.0693
41 | GTTTACCA | 0.107
42 | CCAGCCCG | -0.258
43 | CCGCATGC | -0.00346
44 | GTATAACA | 0.133
45 | GTTTTAAA | 0.235
46 | ACCACTGC | -0.048
47 | ACAAAACC | 0.272
48 | AGAGAACA | 0.206
49 | GTATTTGA | 0.137
50 | ACTTACGA | 0.315

Row | Sequence | PBM E-score
51 | CATAATGA | 0.118
52 | CATAGTTA | 0.0154
53 | AACTAGGT | 0.154
54 | ATCGACTA | 0.0167
55 | AATCCGGG | -0.242
56 | ACCATATA | 0.285
57 | GATCAACA | -0.0544
58 | CAATATTA | 0.226
59 | GAACCAAA | -0.0377
60 | AAAGAAAT | 0.26
61 | TATCATGA | 0.0822
62 | GAAAGAGA | 0.0574
63 | AAAAATTG | 0.0568
64 | GATTTGGA | -0.0207
65 | ACAATCCA | 0.287
66 | ATTACGCC | 0.0197
67 | GAAATACA | 0.0912
68 | GAAAAATA | 0.114
69 | CATAGTAA | 0.198
70 | ACTTTACT | 0.284
71 | AATTTCCA | 0.267
72 | ATTACACA | 0.255
73 | GTGTGTTA | 0.259
74 | TACTAAGA | 0.242
75 | AATAGTTG | 0.267

Row | Sequence | PBM E-score
76 | AGTAAACT | 0.0322
77 | ATTTGATC | -0.0998
78 | ACATAAGA | 0.185
79 | GGTTAGTA | 0.0941
80 | AGTTCTAA | -0.0287
81 | ATGTAACG | 0.164
82 | TATTAACA | 0.23
83 | GATTATAA | 0.244
84 | AATCAACC | -0.0555
85 | CAAATATA | 0.0799
86 | CGCATTGA | 0.125
87 | CTGCATTA | -0.0676
88 | AAATTACT | 0.304
89 | ACTAATCT | 0.00634
90 | CAGAGTTA | -0.0557
91 | GATTACCA | 0.153
92 | AAATATGA | 0.224
93 | ACCAATTG | -0.0264
94 | AAGTTATG | 0.256
95 | AGTATAAG | 0.193
96 | ACTAGTTC | 0.0926
97 | GTGTATGA | 0.0534
98 | AACATAAA | 0.156
99 | ACGCGTAA | 0.0957
100 | CATTAAGA | 0.0516

Row | Sequence | PBM E-score
101 | GGATAAAA | 0.194
102 | ATTACCGG | -0.0144
103 | CTAAGTCA | 0.024
104 | GCAAAGAA | 0.0916
105 | ACTTGTCT | -0.0439
106 | CTACTACA | 0.225
107 | AATATGTC | 0.111
108 | TATTGACA | 0.0463
109 | CGATAACA | 0.097
110 | CAACATAA | 0.297
111 | GATAGATA | 0.0286
112 | AGCACGTG | 0.127
113 | ACAGAAAC | 0.285
114 | ACTACGAA | 0.099
115 | CTGGTATA | -0.0636
116 | GGTCCCAA | -0.151
117 | CTTATTCA | 0.106
118 | AATAATCC | 0.109
119 | GACAAAAC | 0.179
120 | CCTCGTAG | -0.00114
121 | CCAGTTAA | 0.143
122 | ACATTTCG | 0.0557
123 | ACAGACAA | 0.285
124 | CCGCTGTA | 0.117
125 | CGCAGGTA | -0.116

Row | Sequence | PBM E-score
126 | GTTGCATA | -0.0298
127 | AACTAAAA | 0.148
128 | GGGAAATA | 0.0786
129 | CCAGGGAA | -0.188
130 | TAGTACTA | 0.0913
131 | ATCGGAAA | 0.112
132 | ACATAATC | 0.293
133 | ATAATTAA | 0.259
134 | TAAAGTGA | 0.263
135 | CTATTAAA | 0.135
136 | CCGATGTC | 0.0178
137 | AAGCGCTT | 0.321
138 | AAAAAATA | 0.287
139 | GTATGAAA | 0.29
140 | GCGCGTAA | 0.23
141 | CCCACACA | -0.0183
142 | ATAATTTA | 0.303
143 | GTGATTTA | 0.261
144 | GACTTACC | -0.11
145 | CCAGGTTC | -0.317
146 | ATACTTCG | -0.0772
147 | CACAGTAA | 0.265
148 | CACATACA | -0.0173
149 | AGTAGATA | 0.273
150 | CATGTTGC | -0.0984

Row | Sequence | PBM E-score
151 | ATGGTGGA | -0.062
152 | ATAAAGTG | 0.271
153 | AGTATATC | 0.0292
154 | GAAAGATC | -0.0498
155 | GTTGCTAA | 0.251
156 | GAGAGAAA | 0.0853
157 | GATAATTA | 0.251
158 | ATTTGTTA | 0.166
159 | GCAAACAA | 0.272
160 | ACAACTGC | 0.0481
161 | ACGCACGA | 0.131
162 | CAATATTG | 0.213
163 | TGAGACAA | 0.0572
164 | AGTAATAG | 0.207
165 | AATATTTC | 0.154
166 | CGAGAGGC | -0.258
167 | CGGTAAAA | 0.114
168 | ATGTGAAA | 0.134
169 | ATTCTTCA | 0.0724
170 | ATTTCTAG | 0.083
171 | ATACTTAC | 0.0503
172 | ATAATTGA | 0.308
173 | GTGCGAGA | 0.0126
174 | AGGACACA | 0.0983
175 | GAACGCTC | -0.11

Row | Sequence | PBM E-score
176 | AATTGTTG | 0.0159
177 | AAGTCTCC | -0.0848
178 | CATTATCA | 0.161
179 | AATAGTAG | 0.206
180 | CATTTTAC | 0.332
181 | GGCCCAAA | -0.0982
182 | CTTATTGA | 0.0574
183 | CTATCAAG | 0.067
184 | CTTGAGCA | -0.119
185 | CAAGTGTG | 0.0428
186 | ACGGAAAC | -0.079
187 | GAAATGCC | 0.0869
188 | CCAGCACG | -0.128
189 | GCTAATCA | 0.164
190 | CGTAGCTA | -0.05
191 | AGCACGCC | -0.157
192 | AATATGAA | 0.279
193 | CGCAATAA | 0.191
194 | ACAGATGG | 0.00201
195 | AAGTAACC | 0.0184
196 | CAGTAATA | 0.307
197 | GCAGATCC | 0.0102
198 | CGTGAACC | -0.157
199 | AATGAAAT | 0.21
200 | AATGAGAG | -0.0586

Row | Sequence | PBM E-score
201 | TAATTAGA | 0.291
202 | ATATCAAC | 0.166
203 | GTCGGAAA | 0.263
204 | ACATAATA | 0.353
205 | GCAATTTA | 0.139
206 | TGTACCAA | 0.0503
207 | ACTAATAT | 0.301
208 | CCAACTCC | 0.117
209 | TGTAATAA | 0.242
210 | CGTATTAG | 0.152
211 | CGGTTGAG | -0.052
212 | ATTACGTG | 0.397
213 | ATTAATAG | 0.228
214 | CAATTGGC | 0.179
215 | ATTTTTTG | 0.226
216 | CATTTTAA | 0.219
217 | GCGCGCGC | 0.29
218 | ACAAATAG | 0.202
219 | AATAGAAC | 0.16
220 | GAGCGACA | 0.0223
221 | AACATACT | 0.012
222 | AATTATGT | 0.164
223 | ACTAATGA | 0.264
